Activity calls are given as the source filed them.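 Rule for the calls, unless noted: active = luciferase signal above three times the same-plate solvent-only control wells; inactive = the rest.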 Starred links: 1 amine or outer side, 2 acyl side, 3 side chain; linkers in the order of their positions; H or OH if unused. Positions of bridges follow the written chain, without caps; N, C: chain ends. Non-standard residues stand in square brackets, D forms with d. Residues, ends and D or L forms follow the SMILES beside them. Chains are numbered I, II in the order given. Actinocin(9to1) = Cc1c2oc3c(C)ccc(C(=O)[*:1])c3nc-2c(C(=O)[*:2])c(N)c1=O; NMeV = CN[C@H](C(=O)O)C(C)C; Sar = CNCC(=O)O

This note sets out measurements from PubChem BioAssay.

The target of assay [1] is NAD(+) hydrolase SARM1 (Homo sapiens) (UniProt Q6SZW1). Description: blocking NAD cleavage by SARM1 SAM-TIR – cell lysate, NAD-Glo luminescence (AID 1508614;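 active = compound whose remaining NAD level is above about 45 nM, limit read from the data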;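 note: higher remaining NAD means stronger inhibition of SARM1 NADase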). To be noted: SAM-TIR HEK293T lysate NADase, at 1 µM, hits give high values.
NAD(+) hydrolase SARM1 (Homo sapiens), sequence (Q6SZW1 whole entry, looked up, the tested form may be a part): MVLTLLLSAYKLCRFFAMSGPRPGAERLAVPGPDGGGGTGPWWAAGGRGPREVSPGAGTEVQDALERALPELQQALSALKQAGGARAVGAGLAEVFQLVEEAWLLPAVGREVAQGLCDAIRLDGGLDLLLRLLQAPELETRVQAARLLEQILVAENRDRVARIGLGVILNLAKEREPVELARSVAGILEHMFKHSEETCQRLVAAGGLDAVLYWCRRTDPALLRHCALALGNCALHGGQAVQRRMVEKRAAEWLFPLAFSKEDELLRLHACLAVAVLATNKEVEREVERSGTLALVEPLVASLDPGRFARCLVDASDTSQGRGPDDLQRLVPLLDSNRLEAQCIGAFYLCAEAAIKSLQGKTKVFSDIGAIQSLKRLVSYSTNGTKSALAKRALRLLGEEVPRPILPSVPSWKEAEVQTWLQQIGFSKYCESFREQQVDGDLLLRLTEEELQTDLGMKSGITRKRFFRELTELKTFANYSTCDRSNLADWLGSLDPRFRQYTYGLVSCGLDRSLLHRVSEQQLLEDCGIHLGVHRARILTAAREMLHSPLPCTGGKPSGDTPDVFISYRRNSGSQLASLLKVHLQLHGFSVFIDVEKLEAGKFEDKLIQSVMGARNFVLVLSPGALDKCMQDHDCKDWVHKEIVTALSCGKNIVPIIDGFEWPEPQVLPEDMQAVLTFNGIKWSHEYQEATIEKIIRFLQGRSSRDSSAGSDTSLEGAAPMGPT
Assay [2] addresses Mitogen-activated protein kinase 7 (Homo sapiens) (UniProt Q13164). Kind of assay: Gal4-ERK5 driven luciferase induction – cell-based, HTS, primary screen (AID 1508626).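 Note: luciferase driven by Gal4-ERK5 fusion binding five Gal4 sites before minimal TATA.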 The settings on record: HeLa Gal4-ERK5 transactivation, 18 h, at 5 µM, hits give high values.

Mitogen-activated protein kinase 7 (Homo sapiens), sequence (Q13164 whole entry, looked up, the tested form may be a part): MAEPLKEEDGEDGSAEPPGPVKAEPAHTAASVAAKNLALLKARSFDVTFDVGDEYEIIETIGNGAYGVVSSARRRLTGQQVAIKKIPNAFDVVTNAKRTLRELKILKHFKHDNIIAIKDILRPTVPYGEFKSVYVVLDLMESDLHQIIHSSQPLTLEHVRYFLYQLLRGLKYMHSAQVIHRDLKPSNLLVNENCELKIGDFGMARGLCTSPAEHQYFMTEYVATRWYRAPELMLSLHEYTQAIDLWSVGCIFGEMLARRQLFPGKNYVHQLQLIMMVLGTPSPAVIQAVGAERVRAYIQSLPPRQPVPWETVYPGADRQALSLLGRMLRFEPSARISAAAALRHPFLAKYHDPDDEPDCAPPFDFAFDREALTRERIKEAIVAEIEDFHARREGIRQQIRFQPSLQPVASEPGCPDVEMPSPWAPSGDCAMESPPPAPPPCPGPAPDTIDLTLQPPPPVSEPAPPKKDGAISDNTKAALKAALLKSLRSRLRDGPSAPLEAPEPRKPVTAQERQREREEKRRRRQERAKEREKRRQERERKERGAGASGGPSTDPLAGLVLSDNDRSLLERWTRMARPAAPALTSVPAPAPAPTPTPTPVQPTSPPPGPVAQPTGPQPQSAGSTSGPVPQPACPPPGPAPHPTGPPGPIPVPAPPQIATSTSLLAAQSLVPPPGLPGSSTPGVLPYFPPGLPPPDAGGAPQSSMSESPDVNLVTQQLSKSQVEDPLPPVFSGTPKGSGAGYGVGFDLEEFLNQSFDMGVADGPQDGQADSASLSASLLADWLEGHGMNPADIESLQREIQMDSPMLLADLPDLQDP

Take `Cc1c2oc3c(C)ccc(C(=O)N[C@@H]4C(=O)N[C@H](C(C)C)C(=O)N5CCC[C@H]5C(=O)N(C)CC(=O)N(C)[C@@H](C(C)C)C(=O)O[C@@H]4C)c3nc-2c(C(=O)N[C@@H]2C(=O)N[C@H](C(C)C)C(=O)N3CCC[C@H]3C(=O)N(C)CC(=O)N(C)[C@@H](C(C)C)C(=O)O[C@@H]2C)c(N)c1=O` (I: T[dV]P[Sar][NMeV] / II: T[dV]P[Sar][NMeV]; ester I:1-I:C, II:1-II:C; linker I:N-II:N via Actinocin(9to1)): the remaining NAD in assay [1] was 10 nM (inactive). Besides, the luciferase signal in assay [2] was 16 AU (inactive).
On the same counts, the results for `O=C(O)CCCC[C@@H]1SC[C@@H]2NC(=O)N[C@@H]21` are 10 nM (inactive) and 256 AU (inactive).
On the same counts, the results for `CC(C)(Sc1cc(C(C)(C)C)c(O)c(C(C)(C)C)c1)Sc1cc(C(C)(C)C)c(O)c(C(C)(C)C)c1` are 10 nM (inactive) and 40 AU (inactive).
On the same counts, the results for `Cc1cc(NC(=O)C2=C(O)c3ccccc3S(=O)(=O)N2C)no1` are 10 nM (inactive) and 72 AU (inactive).
As for `Nc1ccc(C(=O)NCC(=O)O)cc1`, the remaining NAD in assay [1] was 10 nM (inactive). The luciferase signal in assay [2] was 20 AU (inactive).
On the same counts, the results for `Nc1c2ccccc2nc2ccccc12` are 10 nM (inactive) and 92 AU (inactive).
Taken in the same sequence, the figures for `CN1CCC(=C2c3ccccc3Sc3ccccc32)CC1` were 83 nM (active) and 64 AU (inactive).
On the same counts, the results for `CC(=O)Oc1cccc(O)c1` are 10 nM (inactive) and 20 AU (inactive).
Turning to `Cn1c(=O)c2c(ncn2CC(O)CO)n(C)c1=O` (stereo not given), in assay [1], the remaining NAD is 10 nM (inactive). Besides, in assay [2], the luciferase signal is 20 AU (inactive).
Taken in the same sequence, the figures for `CC1CC(OC(=O)C(O)c2ccccc2)CC(C)(C)N1C` (stereo not given) were 10 nM (inactive) and 48 AU (inactive).
Regarding `CCCCN(CCCC)CCCOC(=O)c1ccc(N)cc1`, the remaining NAD in assay [1] is 10 nM (inactive). In assay [2], the luciferase signal is 120 AU (inactive).
On the same counts, the results for `CO[C@@H]1[C@@H](OC(N)=O)[C@@H](O)[C@H](Oc2ccc3c(O)c(NC(=O)c4ccc(O)c(CC=C(C)C)c4)c(=O)oc3c2C)OC1(C)C` are 10 nM (inactive) and 44 AU (inactive).
As for `CCCCC(CC)CN1CN(CC(CC)CCCC)CC(C)(N)C1` (stereo not given), in assay [1], the remaining NAD is 10 nM (inactive). Moreover, the luciferase signal in assay [2] is 88 AU (inactive).
Taken in the same sequence, the figures for `Oc1ccc(Cl)cc1Cc1cc(Cl)ccc1O` were 10 nM (inactive) and 72 AU (inactive).
Taken in the same sequence, the figures for `CCCCC(CC)CN=C(N)NC(N)=NCCCCCCN=C(N)NC(N)=NCC(CC)CCCC` (stereo not given) were 10 nM (inactive) and 88 AU (inactive).
Taken in the same sequence, the figures for `O=C(OCc1ccccc1)c1ccccc1` were 10 nM (inactive) and 88 AU (inactive).
Turning to `N[C@@H](CCC(=O)N[C@@H](CS)C(=O)NCC(=O)O)C(=O)O`, the remaining NAD in assay [1] was 22 nM (inactive). Besides, the luciferase signal in assay [2] is 68 AU (inactive).
Taken in the same sequence, the figures for `NCC1CCC(C(=O)O)CC1` (stereo not given) were 10 nM (inactive) and 44 AU (inactive).
On the same counts, the results for `CCn1cc(C(=O)O)c(=O)c2cnc(N3CCNCC3)nc21` are 10 nM (inactive) and 56 AU (inactive).
Taken in the same sequence, the figures for `Oc1c(Cl)cc(Cl)cc1Sc1cc(Cl)cc(Cl)c1O` were 10 nM (inactive) and 24 AU (inactive).
In the case of `CCOc1ccc(NC(C)=O)cc1`, the remaining NAD in assay [1] is 10 nM (inactive). In addition, in assay [2], the luciferase signal was 68 AU (inactive).
Taken in the same sequence, the figures for `CC1(C)O[C@@H]2C[C@H]3[C@@H]4C[C@H](F)C5=CC(=O)CC[C@]5(C)[C@H]4[C@@H](O)C[C@]3(C)[C@]2(C(=O)CO)O1` were 10 nM (inactive) and 228 AU (inactive).
Taken in the same sequence, the figures for `NC(N)=NS(=O)(=O)c1ccc(N)cc1` were 10 nM (inactive) and 188 AU (inactive).
On the same counts, the results for `CCCCCCc1ccc(O)cc1O` are 10 nM (inactive) and 20 AU (inactive).
For `COc1ccc(C(=O)c2ccccc2)c(O)c1`, the remaining NAD in assay [1] was 10 nM (inactive). The luciferase signal in assay [2] was 36 AU (inactive).
In the case of `CCC(=O)c1c(O)cc(O)cc1O`, in assay [1], the remaining NAD is 10 nM (inactive). The luciferase signal in assay [2] was 60 AU (inactive).
As for `Cc1cc(=O)[nH]c(=S)[nH]1`, in assay [1], the remaining NAD is 10 nM (inactive). Also, in assay [2], the luciferase signal is 100 AU (inactive).
Taken in the same sequence, the figures for `Oc1c(I)cc(I)c2cccnc12` were 10 nM (inactive) and 16 AU (inactive).
On the same counts, the results for `CC(=O)Nc1ccc(S(=O)(=O)Nc2ccc([N+](=O)[O-])cc2)cc1` are 10 nM (inactive) and 24 AU (inactive).
On the same counts, the results for `CCOC(N)=O` are 10 nM (inactive) and 24 AU (inactive).
For the compound `CCCCOC(=O)c1ccc(N)cc1`, the remaining NAD in assay [1] was 10 nM (inactive). The luciferase signal in assay [2] was 56 AU (inactive).
Taken in the same sequence, the figures for `Oc1ccc(OCc2ccccc2)cc1` were 10 nM (inactive) and 64 AU (inactive).
For `CN1CCC(OC(c2ccccc2)c2ccccc2)CC1`, in assay [1], the remaining NAD was 10 nM (inactive). In addition, in assay [2], the luciferase signal is 32 AU (inactive).
Turning to `CC(NCCC(c1ccccc1)c1ccccc1)c1ccccc1` (stereo not given), the remaining NAD in assay [1] is 10 nM (inactive). Moreover, the luciferase signal in assay [2] was 36 AU (inactive).
On the same counts, the results for `O=C1c2c(O)cccc2Cc2cccc(O)c21` are 10 nM (inactive) and 180 AU (inactive).
